About 83,000 compounds went through this panel and 20% of them were active in at least one assay; those are over-represented in the sample as a whole.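 Negative percent growth values reflect cell death: -40 means 40% of the cells present at the start died, and -100 means all died.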 Activity calls are given as the source filed them. How the source made its calls: active means growth percent below 10; inactive means the rest.
Key:
Assay in all cases: NCI-60 one-dose screen, 48 h (100 = growth as untreated, 0 = no growth, -100 = all killed)
Settings in all cases: 10 µM unless noted
[1] = system: HCT-15 colon
[2] = system: HT29 colon
[3] = system: SNB-75 CNS
[4] = system: SNB-19 CNS
[5] = system: U251 CNS
[6] = system: PC-3 prostate
[7] = system: SK-MEL-5 melanoma
[8] = system: UACC-62 melanoma
[9] = system: LOX IMVI melanoma
[10] = system: SK-MEL-28 melanoma

Measured: growth

CC(=O)c1nnn(-c2c(C(=O)n3nc(C)cc3C)sc(=S)n2-c2ccccc2)c1C
inactive: [1] 101% | [2] 114% | [3] 98.4% | [4] 99.1% | [5] 109% | [6] 98.2% | [7] 100% | [8] 86.2% | [9] 98.8% | [10] 112%

NC(=O)c1c(NC(=O)c2ccc(F)cc2F)sc2c1CCC(=O)C2
inactive: [1] 11.8% | [2] 59.8% | [3] 66.8% | [4] 59.3% | [5] 32.4% | [6] 16.3% | [7] 64.6% | [8] 22.6% | [9] 22.6% | [10] 37%

COc1cc2c(cc1OC)C(Sc1ccc(F)cc1)c1c(nc(N)c(C#N)c1N)O2 (stereo not given)
active: [1] -70.7% | [2] 5.15% | [4] -82.5% | [5] -77.5% | [6] -84% | [7] -82.5% | [8] -74.2% | [9] -91.1% | [10] -71.9%
inactive: [3] 52.9%

CS(=O)(=O)c1ncc(-c2ccccc2)cn1
inactive: [1] 89.1% | [2] 105% | [3] 110% | [4] 98.1% | [5] 99.3% | [6] 100% | [7] 93% | [8] 89% | [9] 84.6% | [10] 98%

Cc1cc(-c2ccc(Cl)cc2)n(Cc2nnc(SCC(=O)Nc3ccc(S(N)(=O)=O)cc3)n2-c2ccc([N+](=O)[O-])cc2)n1
inactive: [1] 68.3% | [2] 90.9% | [3] 129% | [4] 84.6% | [5] 88.4% | [6] 56.5% | [7] 95.9% | [8] 77.4% | [9] 88.4% | [10] 97.4%

Cc1ccc(C2=NN(C)C(=O)C3(CCCC3)C2)cc1
inactive: [1] 101% | [2] 106% | [3] 93.5% | [4] 105% | [5] 103% | [6] 102% | [7] 101% | [8] 98.5% | [9] 100% | [10] 103%

CNC(=O)c1cc(-c2ccc(NC(=S)Nc3cc(C(F)(F)F)cc(C(F)(F)F)c3)cc2)nc2cccnc12
inactive: [1] 107% | [2] 108% | [3] 49.1% | [4] 104% | [5] 103% | [6] 80.6% | [7] 92.7% | [8] 95.3% | [9] 93.9% | [10] 103%

CCNC(=O)N1CCc2cc(OC)c(OCCc3ccc(OC)cc3)cc2C1c1ccc([N+](=O)[O-])cc1C (stereo not given)
active: [1] 7.24% | [2] 4.69% | [7] 0.509% | [9] 7.24%
inactive: [3] 21% | [4] 28.4% | [5] 16.4% | [6] 23.4% | [8] 30.4% | [10] 47.8%

COc1cccc(/C=C(/C)c2ccc3cccc(OC)c3[o+]2)c1O
inactive: [1] 98% | [2] 114% | [3] 92.4% | [4] 95.6% | [5] 108% | [6] 87.3% | [7] 102% | [8] 80.3% | [9] 127% | [10] 98.9%

Cc1ccc(CSc2nc(-c3ccc(Cl)cc3)c(C#N)c(N3CCNCC3)n2)cc1
inactive: [1] 76.2% | [2] 58.4% | [3] 68.5% | [4] 84.7% | [5] 65.4% | [6] 63.5% | [7] 74.2% | [8] 105% | [9] 52.1% | [10] 102%

COc1cc2nc(Cl)nc(Nc3cccc(C4=Nc5c(N)nc(N)nc5NC(c5ccc(F)cc5)C4)c3)c2cc1OC (stereo not given)
inactive: [3] 85.9% | [4] 31.7% | [6] 59.9% | [7] 67.1% | [8] 93% | [10] 94.6%
active: [1] 0.163% | [2] 9.87% | [5] -22% | [9] -53.6%

CN1CCN(c2ccc(/C=N/Nc3nc4ccccc4c(=O)n3-c3ccccc3)cc2)CC1
inactive: [1] 99.2% | [2] 100% | [3] 95.5% | [4] 105% | [5] 102% | [6] 93.2% | [7] 92.4% | [8] 101% | [9] 122% | [10] 103%

O=S(=O)(NCCNc1nccc(-n2cnc3ccccc32)n1)c1ccc(Cl)cc1
inactive: [1] 96.6% | [2] 103% | [3] 79.4% | [4] 97.7% | [5] 102% | [6] 103% | [7] 99.4% | [8] 86.4% | [9] 93.5% | [10] 101%

C#CCOC(=O)[C@@H]1CCCN1CC#C
inactive: [1] 85.7% | [2] 82.4% | [3] 77.8% | [4] 86.9% | [5] 81.4% | [6] 51.2% | [7] 90.2% | [8] 92.8% | [9] 77.7% | [10] 107%

CC1=CC(=O)C2=C(C)CC(OC(=O)CCc3ccccc3)[C@@H]3[C@H](OC(=O)[C@@H]3C)[C@@H]12 (stereo not given in full)
inactive: [1] 81.7% | [2] 78.1% | [3] 95.8% | [4] 93.6% | [5] 102% | [6] 76.7% | [7] 82% | [8] 72.7% | [9] 95.9% | [10] 100%

COc1cc(-c2nc(-c3ccccc3)[nH]c2-c2ccnc(NCCCNS(=O)(=O)c3cccc(F)c3)n2)ccc1Cl
inactive: [1] 25.7% | [2] 23.1% | [3] 77.4% | [4] 66.3% | [5] 44.5% | [6] 25.2% | [7] 34.2% | [8] 44.1% | [9] 35.5% | [10] 55%

COC(=O)C1(C)CCC[C@]2(C)[C@H]3C[C@H]4C(C(C)C)=C[C@]3(CC[C@@H]12)[C@H]1[C@@H]4[C@@H](OC(=O)c2ccco2)CC[C@@H]1OC(=O)c1ccco1 (stereo not given in full)
inactive: [1] 107% | [2] 116% | [3] 97.8% | [4] 98.4% | [5] 100% | [6] 87.9% | [7] 102% | [8] 92.6% | [9] 111% | [10] 104%

COc1c(N2CC3CCCNC3C2)c(F)cc2c(=O)c(C(=O)N/N=C/c3ccc4c(c3)OCO4)cn(C3CC3)c12 (stereo not given)
active: [1] 3.7% | [2] -19.2% | [9] -64.3%
inactive: [3] 102% | [4] 80.5% | [5] 12.4% | [6] 60.1% | [7] 22.8% | [8] 90.7% | [10] 96.5%

NC(N)=Nc1ccc(Oc2ccc(Nc3ccc(Cl)c(C(F)(F)F)c3)cc2)cc1
inactive: [1] 37% | [2] 13.7% | [3] 95.2% | [6] 32.5% | [8] 38.2% | [10] 56.6%
active: [4] 3% | [5] 3.48% | [7] 8.32% | [9] -96%

From PubChem BioAssay (NCI)
